From PubChem BioAssay (NCI)
Compounds without any hit were thinned out: in the full panel of roughly 83,000, 20% have a hit.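 The test compound was applied at a single concentration to cells in 96-well plates for 48 hours, and percent growth was recorded.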 The source made the active and inactive calls. The calls were made as follows: active = growth percent below 10; inactive = the rest.

Tests used:
Assay in all cases: NCI-60 one-dose screen, 48 h (100 = growth as untreated, 0 = no growth, -100 = all killed)
Conditions in all cases: 10 µM unless noted
[1] = tested on: SR leukemia
[2] = tested on: RPMI-8226 leukemia
[3] = tested on: OVCAR-8 ovarian
[4] = tested on: OVCAR-5 ovarian
[5] = tested on: OVCAR-4 ovarian
[6] = tested on: SK-OV-3 ovarian
[7] = tested on: IGROV1 ovarian
[8] = tested on: OVCAR-3 ovarian
[9] = tested on: HS 578T breast
[10] = tested on: NCI/ADR-RES ovarian
[11] = tested on: T-47D breast
[12] = tested on: BT-549 breast
[13] = tested on: MDA-MB-435 melanoma
[14] = tested on: SW-620 colon
[15] = tested on: MCF7 breast
[16] = tested on: HCT-116 colon
[17] = tested on: HCC-2998 colon
[18] = tested on: KM12 colon

Measured: growth

Cn1ccnc1C(=O)/C=C/c1ccc(CC(=O)NC2CCCCC2)cc1
inactive: [1] 24.8% | [2] 20.3% | [3] 62.4% | [4] 96.8% | [5] 58.6% | [6] 92.9% | [7] 60.4% | [8] 27.6% | [9] 86.1% | [10] 75.9% | [11] 47.9% | [12] 54.1% | [13] 54.1% | [14] 23.1% | [15] 44.3% | [16] 21.5% | [17] 100%

COc1cc2c3c(c4c5ccccc5[nH]c4c2c(OC)c1OC)C(=O)N(CCN1CCOCC1)C3=O
inactive: [1] 21.5% | [2] 39.5% | [3] 31% | [4] 99.7% | [5] 70% | [6] 83.2% | [7] 53.9% | [8] 76.4% | [9] 66.6% | [10] 45.8% | [11] 66% | [12] 73.5% | [13] 73.9% | [14] 32.4% | [15] 32% | [16] 19.7% | [17] 69.5%

O=[N+]([O-])c1ccc(NC(=S)N/N=C/c2cc3ccccc3n3nnnc23)cc1
active: [1] 4.33%
inactive: [2] 47.7% | [3] 71.2% | [4] 79.6% | [5] 63.8% | [6] 73.7% | [7] 54.5% | [8] 14.3% | [9] 67% | [10] 51.7% | [11] 46.5% | [12] 80.4% | [13] 82.4% | [14] 24.4% | [15] 13.8% | [16] 61.3% | [17] 54%

CCOC(=O)C1=C(CCl)NC(=O)NC1c1ccc2c(c1)OCO2 (stereo not given)
inactive: [1] 28% | [2] 15.3% | [3] 45.7% | [4] 24.6% | [5] 32.5% | [6] 81.8% | [7] 37.2% | [8] 24.8% | [9] 71.9% | [10] 58.6% | [11] 31.3% | [12] 32.4% | [13] 35.7% | [14] 26.7% | [17] 83.1% | [18] 84.3%
active: [15] 9.21% | [16] 8.65%

O=S(=O)(NCCCNc1nccc(-c2c(-c3cccc(F)c3)nc3sccn23)n1)c1cccc2ccccc12
inactive: [1] 62% | [2] 44.9% | [3] 38.5% | [4] 80.9% | [5] 40.2% | [6] 65.8% | [7] 22.3% | [8] 68.7% | [9] 55.9% | [10] 47.1% | [11] 18.4% | [12] 65% | [13] 22.6% | [14] 42.1% | [15] 37.4% | [16] 32.4% | [17] 16.3% | [18] 26%

COc1cc2nc(-c3ccc(C(F)(F)F)cc3)cc(OCCCN3CCOCC3)c2cc1OC
inactive: [1] 16.5% | [2] 10.8% | [3] 41.6% | [4] 45.8% | [5] 52.8% | [6] 70.3% | [7] 36.4% | [8] 61.6% | [9] 54.7% | [10] 40.4% | [11] 16.2% | [12] 30.5% | [14] 25.9% | [15] 44.4% | [16] 15.1% | [17] 43.4% | [18] 27.5%
active: [13] -26%

COc1cc(NC(C)CCCNC(=O)CCC(=O)NCCCNCCCCCCCCNCCCNC(=O)CCC(=O)NCCCC(C)Nc2cc(OC)cc3cccnc23)c2ncccc2c1 (stereo not given)
active: [11] 7.63%
inactive: [1] 107% | [2] 53.5% | [3] 70.6% | [4] 66.8% | [5] 18.1% | [6] 97.9% | [7] 59.1% | [8] 39.8% | [9] 75% | [10] 91.7% | [12] 95.2% | [13] 70.7% | [14] 78% | [15] 34.6% | [16] 52.5% | [17] 69.5% | [18] 82.1%

CCN(CC)CCCC(C)Nc1cc(O)cc2cccnc12 (stereo not given)
inactive: [1] 132% | [2] 97.3% | [3] 101% | [4] 105% | [5] 84.2% | [6] 119% | [7] 154% | [8] 90.2% | [9] 73.9% | [10] 102% | [11] 110% | [12] 105% | [13] 106% | [14] 97.2% | [15] 95% | [16] 87.6% | [17] 96.4% | [18] 105%

Cc1cc2nc3c4cc([N+](=O)[O-])ccc4n(CCN(C)C)c3nc2cc1C
inactive: [9] 20.7% | [11] 10.6% | [12] 31.7%
active: [1] -16.7% | [2] -36.4% | [3] 8.77% | [4] -8.87% | [5] 9.25% | [6] 8.97% | [7] -33.6% | [8] -8.29% | [10] -13.4% | [13] -32.2% | [14] -5.68% | [15] 4.74% | [16] 2.59% | [17] -37.2% | [18] 5.62%

CC1(C)CC[C@]2(C(=O)O)CC[C@]3(C)C(=CC[C@@H]4[C@@]5(C)Cc6c([nH]c7ccccc67)C(C)(C)[C@@H]5CC[C@]43C)[C@@H]2C1
inactive: [1] 41.3% | [2] 23.2% | [3] 35% | [4] 80.9% | [5] 36.8% | [6] 62.4% | [7] 58% | [8] 37.2% | [9] 75.2% | [10] 34.2% | [11] 49.5% | [12] 61.5% | [13] 79.3% | [14] 23.1% | [15] 19.4% | [17] 38.7% | [18] 17.7%
active: [16] 8.26%

COc1ccc(/C=C/c2nc(Nc3ccc(S(=O)(=O)NC(C)=O)cc3)c3ccccc3n2)cc1
inactive: [1] 53.9% | [2] 76.9% | [3] 76.2% | [4] 72.5% | [5] 79.4% | [6] 90.2% | [7] 91.6% | [8] 95.5% | [9] 82.8% | [10] 85.9% | [11] 67.7% | [12] 86.8% | [13] 63% | [14] 68.2% | [15] 46.7% | [16] 47.4% | [17] 82.1% | [18] 57.8%

Cc1ccc(CNc2c3ccccc3nc3cc(NC(=O)CCN4CCCC4)ccc23)cc1
active: [1] -49.4% | [2] -44.6% | [3] 7.44% | [5] -38.4% | [7] 5.63% | [8] -73.3% | [13] 8.86% | [14] -57.4% | [15] -22.4% | [16] -77.9% | [17] -15.8% | [18] -6.45%
inactive: [4] 20.7% | [6] 42.5% | [9] 14.6% | [10] 63.1% | [11] 16.9% | [12] 35.3%

CC(=O)Nc1cccc(-c2ccc3c(c2)NC(=O)/C3=C\c2ccc[nH]2)c1
inactive: [2] 15.8% | [3] 56.4% | [4] 38.4% | [5] 53.1% | [6] 48.8% | [7] 43.4% | [8] 69.6% | [9] 64.6% | [10] 49.6% | [11] 17.7% | [12] 43.2% | [13] 25.6% | [14] 37.9% | [15] 17.8% | [16] 37% | [17] 57.1% | [18] 14.5%
active: [1] 9.65%

CCCCCN1C=C/C(=C\C(=O)N2CCCc3ccccc32)c2ccccc21
inactive: [1] 61.6% | [2] 43.9% | [3] 89.3% | [4] 99.8% | [5] 75.2% | [6] 95% | [7] 77.9% | [8] 84.5% | [9] 94.8% | [10] 107% | [11] 68.2% | [12] 79.7% | [13] 97% | [14] 88.8% | [15] 91% | [16] 66.5% | [17] 102% | [18] 90.4%

O=C(NCCc1ccccc1)Nc1ccc2cc3ccc(NC(=O)NCCc4ccccc4)cc3nc2c1
active: [1] -30.2% | [9] -26.2% | [13] -13.7% | [14] 1.33% | [15] 0.969% | [16] -32.5% | [17] -8.17%
inactive: [2] 49.1% | [3] 23.8% | [4] 50.6% | [5] 62.6% | [6] 41.4% | [7] 48.2% | [8] 19.2% | [10] 105% | [11] 29.7% | [12] 70.6% | [18] 47.7%

N#CC1C(C#N)C2c3ccccc3C=CN2C1C(=O)c1ccc(Br)cc1 (stereo not given)
inactive: [1] 99.9% | [2] 110% | [3] 94.9% | [4] 98% | [5] 54.3% | [6] 108% | [7] 102% | [8] 109% | [9] 103% | [10] 94.7% | [11] 91.8% | [12] 103% | [13] 100% | [14] 99.2% | [15] 92.5% | [16] 87.7% | [17] 112% | [18] 99.2%
